Screens from PubChem BioAssay.
FXN GAA850 act = FXN promoter activators, primary screen, cell-based, luciferase luminescence, HEK293 lucGAA850; HEK293 lucGAA850 FXN promoter luciferase reporter, 24 h; percent of 10 µM SAHA response; activation, % at 6 µM; 0.56% of 360,000 active;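 active means activation above the average of all compounds screened plus 3 SD, cutoff fixed separately per campaign, cut at about 7.5% in these data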
SMARCA2 act = SMARCA2 (BRM) function activators, primary screen, cell-based, luminescence, high throughput. activation, % at 9.1 µM. MG213 cells, MMTV-luciferase reporter, dexamethasone, overnight. 1% of 370,000 active; in the data active means activation above about 7.8%
proKLK7 act = proKLK7 zymogen activators, primary screen, biochemical, fluorescence intensity; Kallikrein-7 (Homo sapiens), P49862; AID 652039, 2013; purified proKLK7, EDANS-DABCYL substrate fluorescence; 100% is mature enzyme control, 0% vehicle; activation, % at 7 µM; 0.9% of 370,000 active;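 active means activation above the mean of all tested compounds plus 3 SD, computed per campaign excluding outliers beyond control limits, cut at about 13% in these data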
FAS TE block = FAS thioesterase domain inhibitors, primary screen, biochemical, fluorescence intensity, uHTS | Fatty acid synthase (Homo sapiens), P49327 | recombinant FAS-TE, OMFH fluorogenic substrate, fluorescence endpoint | inhibition, % at 15 µM | 0.67% of 360,000 active;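 active means compounds whose normalised, plate-corrected inhibition of enzyme fluorescence in the single-dose primary screen is 50% or more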
FAS-TE inh conf = FAS thioesterase domain inhibitors, confirmation, biochemical, fluorescence intensity, single concentration; shares compounds with FAS TE block; recombinant FAS-TE, OMFH fluorogenic substrate; inhibition, % at 15 µM; 45% of 2,300 active; AID 624325, 2012;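 active means compounds inhibiting the enzyme by at least 50% at 15 µM in any one of the replicates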
Each line names hits and unclear results; the compound was inactive in the other large screens (follow-up assays come after a bar, where shown). An excerpt weighted towards active compounds, which were near 2.9% of everything screened.

Cc1ccc(SCc2ccc(C(=O)Nc3cccc([N+](=O)[O-])c3C)cc2)cc1	FAS TE block 51 | FAS-TE inh conf inactive
N#Cc1c(-c2ccccc2)c(-c2ccccc2)nn(CC(=O)NNC(=O)Nc2ccc(Cl)cc2)c1=O	FAS TE block 76 | FAS-TE inh conf 78
O=C1c2ccc(-c3ccc(F)cc3OCc3ccccc3)cc2S(=O)(=O)c2cccc(C(=O)N3CCCC3)c21	FAS TE block 62 (no result: SMARCA2 act, proKLK7 act) | FAS-TE inh conf inactive
CCn1cc(CN2CCN(C)C(CCO)C2)c2ccccc21 (stereo unspecified)	none
Cc1ccc(CN(C(=O)c2ccco2)C(C(=O)NC2CCCC2)c2ccc(N3CCOCC3)cc2)cc1 (stereo unspecified)	none
CCC(=O)N(Cc1ccco1)Cc1cc2cccc(C)c2n2nnnc12	none
COC(=O)CN1C(=O)[C@@H]2[C@H](C1=O)[C@@H]1CC(C(=O)OC)=C[C@@H](C(=O)OC)[C@@H]3C1=C(C(=O)[C@@]3(C)NC(=O)c1ccccc1)[C@@H]2C	none
Cc1cccc([C@@H]2[C@@H]3C(=O)N(Cc4ccccc4)C(=O)[C@@H]3[C@]3(Cc4ccccc4)C(=O)N(c4cccc(F)c4)C(=O)N23)c1	FAS TE block 92 | FAS-TE inh conf inactive
CC(=O)Nc1c(Br)cc2c(c1Br)Cc1cc(Br)ccc1-2	none
C[C@H]1O[C@@H](O[C@H]2CC[C@@]3(C)C(CC[C@]4(C)C3C=CC3=C5CC(C)(C)CC[C@]5(CO)[C@H](O)C[C@]34C)[C@]2(C)CO)[C@H](O)[C@@H](O[C@@H]2O[C@H](CO)[C@@H](O)[C@H](O)[C@H]2O)[C@H]1O (stereo partly specified)	none
COc1ccc(C2=C(C=Nc3c(C)n(C)n(-c4ccccc4)c3=O)C(c3ccccc3C)c3ccccc3O2)cc1OC (stereo unspecified)	FAS TE block 84 | FAS-TE inh conf inactive
CC(C)(C)c1ccc(C(=O)Nc2ccccc2Cl)cc1	none
CC(/C=N/NC(=O)c1cccc(F)c1)=C\c1ccccc1	none
COc1ccc([C@H]2/C=C\CN(S(=O)(=O)c3cccc4cccnc34)[C@@H](C)C(=O)N2Cc2ccc(F)cc2)cc1	FAS TE block 78 | FAS-TE inh conf inactive
CCc1ccc(NSc2ccccc2[N+](=O)[O-])cc1	FAS TE block 51 | FAS-TE inh conf inactive
Cc1ccc(NC(=O)c2ccccc2F)c(NC(=O)c2ccccc2F)c1	none
CC1CCCCC12NC(=O)N(CC(=O)N1CCN(S(=O)(=O)c3ccc4c(c3)CCC4)CC1)C2=O (stereo unspecified)	none
c1ccc2c(c1)ccc1ccccc12	none
COc1ccc(CN2CCc3cc(OC)c(OC)cc3C2)cc1O	none
CC(C)(C)N(Cc1ccccc1)C(=O)COC(=O)c1cccc([N+](=O)[O-])c1	FAS TE block 77 | FAS-TE inh conf 42
CC(C)CC(NC(=O)c1ccc(Cl)cc1)C(=O)OCc1cc([N+](=O)[O-])cc2c1OCOC2 (stereo unspecified)	FAS TE block 52 | FAS-TE inh conf inactive
CCOC(=O)c1sc(NC(=O)CSc2nc3cccnc3n2C)nc1C	none
CCOc1ccc(NC(=O)COc2cccc3c2CCN(Cc2cccnc2)C3=O)cc1	none
Cc1cccc(-n2cnc3sc(C)c(C)c3c2=O)c1	none
COc1cc(C(=O)NC(=S)Nc2ccc([N+](=O)[O-])cc2C)cc(OC)c1OC	none
CCOC(=O)CN(C(=O)COc1nc(-c2ccccc2)cc(C)c1C#N)c1ccccc1	FAS TE block 59.3 | FAS-TE inh conf inactive
COc1ccc(OC)c(COC(=O)c2cc([N+](=O)[O-])ccc2N2CCOCC2)c1	FAS TE block 54 | FAS-TE inh conf 51
O=C1OCCN1C(=O)[C@H]1[C@H](c2ccc([N+](=O)[O-])cc2)C(c2ccccc2)=NN1c1ccccc1	FAS TE block 78 | FAS-TE inh conf inactive
CC(=O)Nc1ccc2ccccc2c1[N+](=O)[O-]	none
Cc1ccsc1C(=O)NNC(=O)C1CCCCC1C(=O)O (stereo unspecified)	none
Cc1cccc([C@@H]2[C@@H]3C(=O)N(Cc4ccccc4)C(=O)[C@@H]3[C@]3(Cc4ccc(Cl)cc4)C(=O)N(c4ccccc4)C(=O)N23)c1	FAS TE block 92.8 | FAS-TE inh conf inactive
O=C(CCCn1c(SCc2cccc([N+](=O)[O-])c2)nc2ccccc2c1=O)NCC1CCCO1 (stereo unspecified)	FAS TE block 86 | FAS-TE inh conf inactive
CCOC(=O)c1c(C)oc(NC(=O)COc2ccc(Cl)cc2C)c1C#N	none
COc1ccc(/C=N/Nc2nc(Nc3ccccc3)nc(N3CCCCC3)n2)c(OC)c1	FAS TE block 50 | FAS-TE inh conf inactive
C[C@]12C(=O)N(c3ccc(Cl)cc3)C(=O)N1[C@@H]1c3ccccc3OC[C@@H]1[C@H]2c1ccccc1	FAS TE block 54.9 | FAS-TE inh conf inactive
O=C(/C=C/c1ccc([N+](=O)[O-])cc1)NCCc1ccc(F)cc1	none
CC1=C(C#N)C(/C=N/OCc2ccc(Cl)cc2)CC(=O)N1 (stereo unspecified)	none
CC(=O)OCCNc1cc(Sc2nc3ccccc3[nH]2)c2nonc2c1[N+](=O)[O-]	FAS TE block 76 | FAS-TE inh conf 72
O=[N+]([O-])c1c(NCCCO)cc(SCc2ccco2)c2nonc12	none
COCc1cc(C)nc2sc(C(=O)Nc3nccs3)c(N)c12	none
CSc1ccc(COC(=O)c2cc([N+](=O)[O-])ccc2N2CCOCC2)cc1	FAS TE block 66 | FAS-TE inh conf 57
C[C@]12C(=O)N(c3ccc(Cl)cc3)C(=O)N1[C@H]1c3ccccc3OC[C@@H]1[C@H]2c1ccccc1	FAS TE block 92.9 (no result: SMARCA2 act, proKLK7 act) | FAS-TE inh conf inactive
O=C(/C=C/c1cccc([N+](=O)[O-])c1)N1CCOCC1	none
Cc1cccc([C@@H]2[C@@H]3C(=O)N(Cc4ccccc4)C(=O)[C@@H]3[C@]3(CC(C)C)C(=O)N(c4cccc(F)c4)C(=O)N23)c1	FAS TE block 72 | FAS-TE inh conf inactive
Cc1ccc([N+](=O)[O-])cc1S(=O)(=O)NCC1COc2ccccc2O1 (stereo unspecified)	FAS TE block 66 | FAS-TE inh conf 60
CCCCCCCNC(=O)c1cc(-c2ccncc2)nc2ccccc12	none
COC(=O)c1ccc(S(=O)(=O)N2CCN(C(c3ccccc3)c3ccccc3)CC2)n1C	FAS TE block 55 | FAS-TE inh conf inactive
COc1ccc(NS(=O)(=O)c2cccc(C(=O)NNC(=O)CN3C(=O)NC(C)(C)C3=O)c2)cc1	none
CCOC(=O)c1c(NC(C)=O)sc2c1CCC(C=NCCCN(CC)CC)=C2Sc1ccccc1	FAS TE block 56 (no result: SMARCA2 act, proKLK7 act) | FAS-TE inh conf inactive
